Only some compounds are listed: those with a hit (about 1.5% of all), similar ones and a draw of the others.
FEN1 inhibitor = blocks human flap endonuclease 1; P39748; Recombinant FEN1 flap cleavage, fluorescence, 15 min; Potency, µM (top dose mostly 114 µM), without a hit: top-dose activity change, negative = inhibition, most hits filed as inhibitors; actives 0.35% (n = 390,000); AID 588795; further: potency means the concentration at half of the fitted maximal effect; nearly all actives have a fitted effect of over 65% in size
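Reaction started by adding substrate (50 nM final) to 10 nM enzyme after 15 min room-temperature compound preincubation. Reads at 0 and 15 min, with data normalized and fitted to a four-parameter Hill equation.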
TDP1 block = inhibitors of human tyrosyl-DNA phosphodiesterase TDP1; Q9NUW8; recombinant TDP1, AlphaScreen DNA substrate cleavage; Potency, µM (series often up to 130 µM), for the others: at the top dose activity change, negative = inhibition, hits mostly inhibitors; actives 0.28% (n = 350,000); AID 485290; further: potency means the concentration at half of the fitted maximal effect; nearly all actives have a fitted effect of over 40% in size
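Here, a 5' biotin and 3' phosphotyrosine-FITC DNA oligonucleotide reports Tdp1 activity: intact substrate bridges AlphaScreen beads, while cleavage leaves a 3' phosphate and drops signal. All incubations at room temperature.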
PGK inhibitor = inhibitors of T. brucei phosphoglycerate kinase. P07378. PGK/GAPDH coupled, Kinase-Glo luminescence, 60 min. Potency, µM (top dose mostly 57.5 µM), without a hit: at the highest dose activity change, negative = inhibition, most hits filed as inhibitors. actives 0.043% (n = 380,000); further: potency means the concentration at half of the fitted maximal effect; nearly all actives have a fitted effect of over 60% in size
Target sequence (P07378 whole entry, looked up): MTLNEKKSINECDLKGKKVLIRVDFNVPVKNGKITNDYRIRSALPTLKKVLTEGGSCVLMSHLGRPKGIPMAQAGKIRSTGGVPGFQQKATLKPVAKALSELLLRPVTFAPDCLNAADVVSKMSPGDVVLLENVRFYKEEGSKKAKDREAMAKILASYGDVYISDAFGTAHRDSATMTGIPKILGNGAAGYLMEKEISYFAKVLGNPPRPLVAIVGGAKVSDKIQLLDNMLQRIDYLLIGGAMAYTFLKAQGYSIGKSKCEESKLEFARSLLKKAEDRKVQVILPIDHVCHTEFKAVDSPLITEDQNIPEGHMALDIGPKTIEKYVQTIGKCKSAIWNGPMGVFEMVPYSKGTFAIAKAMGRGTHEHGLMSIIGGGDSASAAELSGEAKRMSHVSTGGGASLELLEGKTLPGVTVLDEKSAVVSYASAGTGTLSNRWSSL
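Recombinant glycosomal PGK reaction used 1,3-bisphosphoglycerate generated in-well by GAPDH (100nM final) in 100mM TEA pH 7.6, 5mM MgCl2, 0.01% Tween-20. After 60 minutes at room temperature, ATP was read by Kinase-Glo Plus luminescence end-point.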
Tb PFK block = blocks T. brucei phosphofructokinase; O15648; T. brucei PFK, ADP-Glo luminescence; Potency, µM (top dose mostly 57.5 µM), for inactives: at the highest dose activity, negative = inhibition, most hits filed as inhibitors; actives 0.17% (n = 330,000); AID 485367;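 further: potency means the concentration at half of the fitted maximal effect; 0% = uninhibited 1x PFK enzyme wells and -100% = no-enzyme wells; nearly all actives have a fitted effect of over 60% in size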
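In TEA buffer at pH 8.0 with 5 mM MgCl2, enzyme (1.25 nM) converted F6P (0.5 mM) and ATP (0.1 mM) for 45 min at room temperature. ADP product was read by luciferase luminescence.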
WRN helicase inh = WRN helicase (human) inhibition; actives 0.46% (n = 360,000); AID 651768; Potency, µM (series often up to 114 µM), for the others: at the highest dose activity change, negative = inhibition, usual class: inhibitors; WRN helicase unwinding, fluorescent forked duplex, kinetic; Q14191; further: potency means the concentration at half of the fitted maximal effect; nearly all actives have a fitted effect of over 55% in size
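WRN at 20 nM final was preincubated with compound for 15 min at room temperature; reaction started with 100 nM forked duplex oligonucleotide carrying fluorophore and quencher plus 2 mM ATP (final). Unwinding followed kinetically by red fluorescence (ex 525/em 598 nm).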
PI5P4Ka inh = PI5P4K alpha (human) kinase inhibition. PI5P4Kalpha enzyme, ADP-Glo luminescence, 60 min; stronger effect = lower value. max response, %. actives 1.2% (n = 330,000). AID 652105; active means max response of -50% or lower; inconclusive means between -30% and -50%; inactive means -30% or higher; further: value at the top dose of about 77 µM
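Luminescence from ADP-Glo served as readout of PI5P4Kalpha activity in a qHTS format. Reaction: enzyme, substrate, compound, ATP at 5 microM final, 60 min at RT.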
An asterisk follows results filed as active; i = inactive; ? = inconclusive; · = not tested or not shown; [ ] = remark or other dose. Unless noted, the call rests on the fitted dose curve; in most records, active means well fitted curve in the direction sought with a large enough effect; inconclusive means small, poorly fitted or top-dose-only effect, or another doubt; inactive means no such curve, though single readings can be large; an effect the other way counts as inactive or inconclusive. Unless noted, on the % scale 0 is the no-effect control and ±100 the full control effect.

SMILES	FEN1 inhibitor	TDP1 block	PGK inhibitor	Tb PFK block	WRN helicase inh	PI5P4Ka inh
CC(C)n1c(=O)[nH][nH]c1=S	-4%	8%	i	23%	56µM*	-103*
Oc1ccc(C=Nc2ccc(N3CCOCC3)cc2)c(O)c1	3%	4%	-28%	6%	-23%[57.1 µM]	-60*
N#Cc1nc(Nc2cc(F)cc(F)c2)nc(NC2CCCC2)n1	·	-1%	·	·	·	·
CC(C)(C)c1[nH]nc2c1C(c1ccncc1)C(C#N)=C(N)O2 (centres undefined)	-10%	2%	-4%	-7%	-4%	-51*
Cc1ccc(NC(=O)CSc2nc3[nH]c(=O)cc(O)c3s2)c(Br)c1	14%	1%	9%	-3%	-2%	?
CCCCN(CCCC)c1ccc(/C=C/c2ccnc3ccccc23)cc1	0%	·	·	·	·	·
CCOC(=O)c1ccccc1NC(=O)COC(=O)CC1CCCCC1	11%	50µM*	-6%	1%	1%	-1
COc1ccc(-c2ccc(/C=C3\C(=O)N(c4ccccc4)N=C3c3ccccc3)o2)c([N+](=O)[O-])c1	1%	7%	-2%	-5%	-3%	-10
C=Nc1ccc(/C=C/c2ccnc3ccccc23)cc1	-20%	·	·	·	·	·
Cc1ccc(C(=O)O)cc1-c1ccc(/C=C2/NC(=O)N(c3ccccc3)C2=O)o1	?	1.6µM*	?	-10%	40µM*	?
O=C1CN(C(=O)COC(=O)CCCOc2ccccc2)c2ccccc2N1	-2%	8%	1%	-5%	-1%	1
S=C(NCCCN1CCOCC1)NCCCN1CCOCC1	1%	1%	i	?	-22%	-17
CO/N=C(/C(=O)NC1C(=O)N2C(C(=O)O)=C(CSc3nc(=O)c(O)nn3C)CSC12)c1csc(N)n1 (centres undefined)	·	7.1µM*	·	·	·	·
CC(C)CCNC(=O)C(CC(C)C)NC(=O)C1OC1C(=O)O (centres undefined)	·	12%	·	·	·	·
O=C1CCc2cc(S(=O)(=O)Nc3ccncc3)ccc2N1	·	1%	·	·	·	·
Cc1cccc(N=C2NC(=O)/C(=C/c3cccnc3)S2)c1C	-20%	7%	4%	4%	-9%	-22
Cc1ccc(/C=C/C(=O)Nc2nnc(SCc3ccc(C#N)cc3)s2)o1	19%	5%	-4%	2%	?	-72*
Cc1ccc(NC(=O)CCc2nc3sc4c(c3c(=O)[nH]2)CCCC4)c(Br)c1	-3%	·	-6%	0%	?	-66*
C#Cc1ccc([C@@H]2C=C(C(=O)NCc3ccccc3)O[C@H](OCCCCO)C2)cc1	-4%	·	-4%	·	-26%	-64*
CNc1ccc(/C=C(\CCC(=O)O)c2nc3ccccc3s2)cc1[N+](=O)[O-]	-9%	-8%	?	-7%	?	-18
O=C1CCc2cc(S(=O)(=O)Nc3ccc(Cl)cc3)ccc2N1	·	1%	·	·	·	·
COc1cc2c(c(Br)c1N)-c1cc(Br)c(N)cc1C2=O	·	·	-10%	·	-1%	0
Clc1ccc2c(N/N=C/c3cccc(Br)c3)ccnc2c1	-13%	-2%	6%	0%	-17%	-69*
CCc1ccc(NC(=O)Cn2c(=O)n(Cc3nc(C)no3)c(=O)c3cc4c(cc32)OCO4)cc1	-5%	3%	i	·	·	·
CCn1cc(C(=O)O)c(=O)c2cc(F)c(N3CCN(C(=S)Nc4ccccc4OC)CC3)cc21	-28%	·	-8%	0%	5%	3
SMILES	FEN1 inhibitor	TDP1 block	PGK inhibitor	Tb PFK block	WRN helicase inh	PI5P4Ka inh
Cc1c(CC(=O)N2CCN(C(=O)C3COc4ccccc4O3)CC2)c(=O)oc2cc(O)c(Cl)cc12 (centres undefined)	15%	0%	5%	3%	-10%	-51*
Oc1ccc(Nc2nc(-c3ccc4ccccc4c3)cs2)cc1	·	12%	·	1%	·	·
CCC(=O)Nc1nnc(CCc2ccccc2)s1	-2%	3%	-5%	9%	0%	?
CN(C)C(=O)c1cn(-c2ccccc2)nc1-c1cc2ccccc2o1	-2%	-3%	-2%	-11%	-2%	0
COc1ccccc1C(=O)NC(=O)COC(=O)Cn1[nH]c(=O)c2ccccc2c1=O	-12%	·	i	0%	4%	0
COc1ccc(CCNc2ccc(C(CC(N)=O)NC(=O)Cc3ccc(Br)cc3)cc2[N+](=O)[O-])cc1 (centres undefined)	13%	6%	-1%	3%	-9%	1
O=c1[nH][nH]c2c(N=Cc3ccccc3O)ccc(F)c12	18µM*	-9%	16µM*	?	14µM*	-103*
Cc1ccc2c3c(cccc13)-c1ccccc1C2=O	?	-1%	-2%	0%	-27%[57.1 µM]	20
O=c1c(-c2ccco2)nc2ccccc2n1C(CCc1ccccc1)c1nc2ccccc2[nH]1 (centres undefined)	·	·	·	·	-13%	-73*
C=C[C@@]1(C)C[C@H](OC(=O)CSC(C)(C)CNC(=O)[C@@H](N)C(C)C)[C@@]2(C)C(C)CC[C@@]3(CCC(=O)[C@@H]32)[C@H](C)[C@H]1O (some centres undefined)	0%	·	·	·	·	·
NC(=S)N/N=C/c1coc2ccc(O)cc2c1=O	14%	-2%	0%	8%	-4%	-72*
Cc1ccc(-n2c(C)cc3c2CCCC3=O)cc1	-7%	3%	·	-2%	-1%	·
CNC(=O)CSc1nc2nn(-c3ccccc3)c(=O)c-2c2n1CCCCC2	5%	6%	i	-7%	-12%	·
COc1cc(C(=O)NC2CCN(C)CC2)ccc1Nc1ncc2c(n1)N(CCc1ccccc1)CCC(=O)N2C	50µM*	·	-1%	·	-8%	2
O=C(NC(NNc1ccc([N+](=O)[O-])cc1)(C(F)(F)F)C(F)(F)F)c1ccc(F)cc1	-12%	5%	-4%	-1%	?	-71*
Oc1cc(O)cc(/C=C/c2ccc(O)c(O)c2)c1	-20%	2%	?	8.5µM*	-9%[11.6 µM]	-53*
CCOc1ccc(OCCC(=O)OCC(=O)N2CCN(S(=O)(=O)c3ccc(Cl)cc3)CC2)cc1	-6%	25µM*	-16%	-1%	-23%	?
Nc1n[nH]c(=S)n1-c1ccc(Cl)cc1	15%	10%	-7%	-15%	4%	-54*
O=C(NC1CCCCC1)C(c1cccc2ccccc12)n1c(=O)c(-c2ccco2)nc2ccccc21 (centres undefined)	·	·	·	·	-7%	-82*
O=C(/C=C/c1ccccc1Cl)NC1CCS(=O)(=O)C1 (centres undefined)	-2%	2%	i	4%	?	-69*
